# Pf Dd2 growth: inhibitors of Plasmodium falciparum Dd2 growth; Potency, µM (series often up to 28.9 µM), without a hit: top-dose activity, negative = inhibition, actives largely listed as inhibitors; 4.3% of 120,000 active; P. falciparum Dd2 growth, SYBR Green, 72 h; active = well fitted inhibition curve with a large enough effect;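 also: plate controls were DMSO vehicle for no effect and reference drug for full effect; nearly all actives have a fitted effect of over 65% in size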
#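 Readout: SYBR Green fluorescence, 485 nm excitation, 535 nm emission, after ~16 h lysis at 37C. Before that, Dd2-infected red cells (2.5% hematocrit) grew 72 h with compound, 29 uM top final concentration.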
# Active calls of the source: *; i = inactive; [ ] = dose if it differs, or a comment. Only a selection was taken, and hits are over-represented in it overall. Potency is read from the fitted curve at half-maximal effect.
SMILES,Pf Dd2 growth
COc1ccc(C(=O)N2CCCC3(COc4ccccc4C(=O)N3)C2)cc1 (centres undefined),-11.2%
CCCN1CC2(CCN(Cc3cn[nH]c3C(=O)O)CC2)CC1C(=O)O (centres undefined),9.2%
N#Cc1cccc(NC(=O)Cn2cccc2-c2nc(-c3ccccc3)no2)c1,31.4%
O=C(NC1CCN(c2cc(-c3ccc(Cl)cc3)[nH]n2)CC1)c1ccc2c(c1)OCO2,i
COc1ccc(Nc2cc(C(=O)NCc3ccccc3)c3ccccc3n2)c(OC)c1,-13.2%
Cc1ncc2c(c1CNC(=O)Cc1ccc(C(F)(F)F)cc1)CCNC2,-28.0%
CNC(=O)[C@@H](c1ccc(OC)cc1)N1CCC[C@H]1C(=O)NCC1CCCCC1,i
O=C(C1CCC(CNS(=O)(=O)c2ccc(Br)s2)CC1)N1CCN(c2ccccc2)CC1 (centres undefined),-5.9%
Cc1ccc(CSc2nnc(-n3c(=O)c(C#N)cc4c(=O)n5cc(C)ccc5nc43)s2)cc1,32.0%
Cc1cccc(-c2nccc3c(=O)cc(N4CCN(C)CC4)oc23)c1,-6.7%[44.1 µM]
COCCCNS(=O)(=O)c1cc(-c2onc(C)c2C)ccc1OC,-7.5%
Fc1ccccc1CN1CCOC[C@H](Oc2cnccn2)C1,-15.7%[44.1 µM]
CCNC(=O)NCC(=O)N1CCCCCNC(=O)CC1c1ccccc1 (centres undefined),9.7%
CC(=O)NCCNC(=O)C[C@@H]1CCNC[C@@H]1Cc1cc(-c2ccccn2)on1,-6.4%[44.1 µM]
CCOc1ccc(-n2c(Cc3ccccc3)nnc2SCc2nc(-c3ccccc3C)no2)cc1,-16.0%
O=C([C@@H]1C[C@H](F)CN1C(=O)c1cccc(C(F)(F)F)c1)N1CCOCC1,50.2%
O=C(c1nc(-c2ccc(Cl)nc2)c2ccccn12)N1CCOCC1,6.1%
COc1ccccc1CC(=O)N1CCCc2ncc(C(=O)Nc3cccc(Cl)c3)cc21,2.51µM*
C=CCC1(CO)CCCN(CCS(=O)(=O)c2ccccc2)C1 (centres undefined),-13.4%
COc1ccc(-c2ccnc(N[C@H]3CO[C@H]4[C@@H]3OC[C@@H]4NC(=O)CC3(CC(=O)O)CCCC3)n2)cc1,-4.4%
COC1CCC12CCN(C(=O)Nc1ccccc1)CC2 (centres undefined),-14.8%
COCc1noc([C@@H]2CC(F)(F)CN2C(=O)Cc2cccc(F)c2)n1,-13.7%
O=C(Cn1c(SCc2cccc(F)c2)nc2ccncc21)Nc1ccc(Cl)cc1F,28.3%
CCOC(=O)c1c(C)n(-c2ccccc2)c2ccc(OC(=O)c3ccccc3)cc12,2.82µM*
CC(C)Oc1ccc(-c2noc(-c3nnn4c3COC(c3ccc(F)cc3)C4)n2)cc1 (centres undefined),i
SMILES,Pf Dd2 growth
Cc1ccccc1NC(=O)N1CCC(N2CCCC(C(=O)N3CCCC3)C2)CC1 (centres undefined),-9.2%
CC(=O)N1CCc2c(sc3c2c(=O)n(CCc2ccccc2)c(=O)n3Cc2ccccc2C)C1,7.94µM*
COc1ccc(C(=O)N2CCn3c(nnc3[C@@H]3C[C@@H](O)CN3C(C)C)C2)c(OC)c1,-17.0%
CC1=C[C@@H](CN2CCOCC2)[C@H](C(C)C)C[C@H]1Cc1nnc(-c2ccccc2)o1,-1.0%[44.1 µM]
O=C(c1ccc(C2CCCNC2)cc1)N1CCCN(c2ncccn2)CC1 (centres undefined),-1.7%
CCOc1ccccc1NC(=O)c1c(NCc2ccc(C)o2)sc2c1CCCCC2,12.6µM*
CC(C)(Oc1ccc(Cl)cc1)C(=O)Nc1cccc(-c2cn3cccnc3n2)c1,11.2µM*
Cn1cc(CN2CCCC2c2ccccn2)c(-c2ccc(Oc3ccccc3)cc2)n1 (centres undefined),7.08µM*
Brc1csc(CN2CCc3nc(Nc4ccccc4)ncc3C2)c1,10µM*
CCC1Oc2ccc(NC(=O)c3c(F)cccc3F)cc2CN(Cc2ccc3c(c2)OCO3)C1=O (centres undefined),i
O=C(Cc1c[nH]c2ncc(-c3ccc(Oc4ccccc4)cc3)cc12)NCc1cccnc1,8.91µM*
CCCN1C(=O)c2[nH]nc(-c3ccc(F)cc3)c2C1c1ccc(O)c(OCC)c1 (centres undefined),i
O=C([C@@H]1C[C@H](F)CN1S(=O)(=O)Cc1ccc(Cl)cc1)N1CCCCC1,32.3%
CNC(=O)[C@@H]1CN(C(=O)c2ccc(F)cc2Cl)C[C@H]1COC,10.4%
Cc1ccc(S(=O)(=O)c2nnn3c2nc(N2CCC(C)CC2)c2cc(Cl)ccc23)cc1C,11.2µM*
CC(C)C1=NOC2(CCN(C(=O)c3ccc(Cl)cc3)CC2)C1,0.2%
CN(C)C[C@H]1O[C@H](Cc2cc(-c3ccc(F)cc3)on2)CC[C@@H]1O,i
CCN(CC)c1cc2c(cc1F)c(=O)c(S(=O)(=O)c1ccccc1)cn2Cc1ccccc1,12.6µM*
O=C(C1CCCC1)N1CC2(CCN(C3COC3)C2)OCc2ccccc21 (centres undefined),-27.8%
CCn1cc(-c2ccc(C)cc2)cc1C(=O)NCCN1CCOCC1,i
COc1ccc(CCC(=O)N2CCC(Cc3nc(-c4ccc(F)cc4)no3)CC2)cc1,-22.6%
N#Cc1ccc(CNC2(Cc3cc(-c4ccc(F)cc4)on3)COC2)cc1,i
Cc1cnc(-c2ccccc2)n1C1CCN(S(C)(=O)=O)CC1,-5.7%
COCCNc1c(-c2noc(C)c2C(=O)Nc2ccc(OC)nc2)cnn1C,2.0%[44.1 µM]
O=C(c1cnccn1)N1C[C@@H]2OCC(=O)N(c3ccccc3)[C@@H]2C1,-3.6%[44.1 µM]
SMILES,Pf Dd2 growth
O=C1CC(c2ccccc2)N(C(=O)CNC(=O)c2n[nH]c3ccccc23)CCCCCCN1 (centres undefined),10µM*
Cc1cc(C)cc(C(=O)NC2CCN(c3cc(-c4ccccc4)[nH]n3)C2)c1 (centres undefined),i
Cc1ccc(C(=O)N2CCCCC2C(=O)Nc2cccc(-c3nnc(C)s3)c2)cn1 (centres undefined),-19.4%
O=C(Nc1ccc(Cl)cc1)c1nc2c(o1)CCN(Cc1ccccc1)CC2,i
Cc1cc(C)c2c(N)c(C(=O)Nc3ccccc3C(F)(F)F)sc2n1,18.6%
CCOCCCNC(=O)c1ccc(CN2C(=O)NC3(CCS(=O)(=O)CC3)C2=O)cc1,17.4%
CCn1ccnc1CN(C)Cc1cn(C)nc1-c1ccc(Oc2ccccc2)cc1,-3.6%
CC1(c2ccccc2)N(Cc2ccccc2F)C(=O)OC12CCN(C(=O)c1cnccn1)CC2 (centres undefined),i
Cc1ccccc1Nc1c(-c2ccc(N3CCOCC3)cc2)nc2cccc(C)n12,10µM*
CCn1nc(C)c(-c2cc(C(=O)N3CCCCCCNC(=O)CC3)no2)c1C,-0.7%
CC(C)(CC(=O)O)CC(=O)N[C@H]1C[C@H]2C(=O)Nc3ccc(/C=C/c4ccccc4)cc3C(=O)N2C1,25.8%
N#Cc1nc(/C=C/c2ccc(F)cc2)oc1N1CCN(c2ccccc2)CC1,60.0%
COc1ccc(CNC(=O)C(=O)NCC(c2ccco2)S(=O)(=O)c2ccc(C)cc2)cc1 (centres undefined),i
COCC(=O)NC[C@H]1O[C@@H](CC(=O)NCCN(C)C)[C@H](O)[C@@H]1O,21.8%[44.1 µM]
CCN(CC1CCCN(CCc2cccc(OC)c2)C1)C(=O)CN1CCCC1=O (centres undefined),-11.2%
CCOC(=O)c1c(C)[nH]c(C)c1S(=O)(=O)N1CCCC(C(=O)NCc2ccc(C)cc2)C1 (centres undefined),i
COc1ccc(CN2CCNc3cnc(Nc4cccnc4)cc3C2)cc1O,1.0%[44.1 µM]
Cc1cc(OCC(=O)N(Cc2ccc(N(C)C)cc2)Cc2ccco2)cc(C)c1Cl,3.8%
CCc1cccc(-n2nnnc2N2CCN(C(=O)Nc3ccc(C)c(Br)c3)CC2)c1,-16.7%
CN1c2cc(C(=O)Nc3ccc(F)cc3)ccc2C(=O)N2CCCCCC21 (centres undefined),i
